Test results taken from PubChem BioAssay (NCI).
About 79,000 compounds went through this panel and 15% of them were active in at least one assay; those are over-represented in the sample as a whole. Unmarked numbers belong to inactive results. No stated cut-off is given here; in the data, active means growth inhibition above about 70%; inactive means the rest.

Experiment: NCI Yeast Anticancer Drug Screen. Data for the cln2 rad14 strain (AID 165);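 further: 0% = growth equal to vehicle treated cultures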
Settings: S. cerevisiae cln2 rad14 strain, at 50.0 µM, hits give high values
Method in brief: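 Compounds are applied to the cln2 rad14 yeast strain, and growth is then compared with that of vehicle-treated cultures to give inhibition.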

Row | SMILES | growth inhibition [%]
1 | N#Cc1c(=O)[nH]c(=O)n2c1[nH]c1ccccc12 | -32.4
2 | O=C1OC(=O)c2ccc([N+](=O)[O-])c3c(C(=O)O)ccc1c23 | -1.65
3 | CCc1cccc(C)c1N1C(=O)C(=O)C(c2nc3ccccc3o2)C(=O)C1=O | 16
4 | CCCCCCCCCCCCCCCC(=O)OCC(=O)O | 10.3
5 | O=C(O)CNC1CCCC1 | -1.6
6 | Clc1ccc(-c2nnc3c4ccccc4ccn23)cc1 | 9.55
7 | COC(=O)c1ccc2cc1Nc1c(C#N)cnc(=S)n1-2 | 23.1
8 | COC(=O)C(CC(=O)c1ccc2ccccc2c1)OC (stereo not given) | -76.7
9 | CCN(CC)CCCNC(Cc1ccccc1)c1ccc(OC)cc1 (stereo not given) | 9.05
10 | O=C(O)C(O)c1cccc([N+](=O)[O-])c1 (stereo not given) | -7.05
11 | CCCCc1ccc(Nc2nc(OC)c3ncn(C4CC(O)C(CO)O4)c3n2)cc1 (stereo not given) | 57.8
12 | Cc1cccc(C2=N/C(=C\c3ccccc3)C(=O)O2)c1 | 10.8
13 | Fc1c(F)c(F)c(Nc2c(F)c(F)c3c(F)c(F)c(F)c(F)c3c2F)c(F)c1F | -62.9
14 | CCCCCc1c(C)[nH]n(C(N)=NCCSCc2nc[nH]c2C)c1=O | 22.4
15 | CN(N)c1nc2c(N)ncnc2n1C1OC(CO)C(O)C1O (stereo not given) | 13.8

Experiment: NCI Yeast Anticancer Drug Screen. Data for the bub3 strain (AID 167)
Settings: S. cerevisiae bub3 mutant strain, at 50.0 µM, hits give high values
Method in brief: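 In this screen, a yeast mutant lacking normal mitotic checkpoint function is challenged with compound. Relative growth versus vehicle gives the inhibition value.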

Row | SMILES | growth inhibition [%]
16 | COc1ccc(C(=O)N/N=C/c2ccccc2OC)cc1 | 27.9
17 | O=C1OC(=O)c2c(Br)c(Br)c(Br)c(Br)c21 | -10.9
18 | CCOc1cc2c(cc1O)CC[C@@H]1[C@@H]2CC[C@]2(C)C(OS(=O)OC3CC[C@@H]4[C@H]5CCc6cc(O)c(OCC)cc6[C@@H]5CC[C@@]34C)CC[C@@H]12 (stereo not given in full) | 18.6
19 | Cc1c(S)cnc2ccccc12 | -14.8
20 | CCCCc1c(O)nc(NCCCC(N)C(=O)O)[nH]c1=O (stereo not given) | -4.6
21 | CCCC[n+]1cccc(C(=O)c2ccccc2)c1 | 2.35
22 | O=C1OC(c2ccc([N+](=O)[O-])cc2)=N/C1=C\c1cc(Br)ccc1O | 50.4
23 | O=C1C(Cl)N(c2ccccc2[N+](=O)[O-])C1c1c[nH]c2ccccc12 (stereo not given) | -26.2
24 | CCOC(=S)SC(=S)SC(=S)OCC | -7.75
25 | CCCCCCCCCSc1nc2ccc(N=Cc3ccccc3O)cc2s1 | 1.3
26 | CC(C)NP(=O)(OC1CC(C)(C)N(O)C(C)(C)C1)OC1CC(C)(C)N(O)C(C)(C)C1 | 2
27 | OCC1OC(n2cnc3c(NCc4ccccc4)ncnc32)C(O)C1O (stereo not given) | 11.6
28 | O/N=C1\CC2CC1C1CC3(CC3)C21 (stereo not given) | -22.2
29 | CCOC(=O)c1[nH]n(-c2ccccc2)c(=O)c1C=NC(=S)c1cccnc1 | -24.9
30 | N=c1c(C(=O)O)cccn1O | -6.55
31 | COc1cc2c3c(c1)CCCN3CCC2 | 13.2
32 | CC(C)C12Cc3c(ccc4ccccc34)OC1(C)Oc1ccc3ccccc3c1C2 (stereo not given) | -6.8
33 | CSc1nnc(CF)c(=O)[nH]1 | -7.05
34 | O=C1NC(=O)C2C3CCC(C3)C12 (stereo not given) | 4.65
35 | C=Nc1ccc(C)cc1 | -2.7

Row | SMILES | growth inhibition [%]
36 | COc1ccc(C(=O)N/N=C/c2cccc(OC)c2OC)cc1 | 13.1
37 | O=c1nc2c(c(-c3ccc(Br)cc3)[nH]1)COC/C2=C\c1ccc(Br)cc1 | 18.1
38 | COC(=O)c1cc2ccccc2c2c3c(ccc12)OCO3 | -4.05
39 | CCC(C)(CC(=O)O)CC(=O)O | 2.7
40 | Cc1cc(SCC(=O)c2ccccc2)nc2ccccc12 | -53.1
41 | N#Cc1c(=O)[nH]c(=O)n2c1[nH]c1ccccc12 | 12.1
42 | O=C1OC(=O)c2ccc([N+](=O)[O-])c3c(C(=O)O)ccc1c23 | 2.55
43 | CCc1cccc(C)c1N1C(=O)C(=O)C(c2nc3ccccc3o2)C(=O)C1=O | -4.55
44 | CCCCCCCCCCCCCCCC(=O)OCC(=O)O | 15.2
45 | O=C(O)CNC1CCCC1 | 4.95
46 | Clc1ccc(-c2nnc3c4ccccc4ccn23)cc1 | -3.95
47 | COC(=O)c1ccc2cc1Nc1c(C#N)cnc(=S)n1-2 | 14.5
48 | COC(=O)C(CC(=O)c1ccc2ccccc2c1)OC (stereo not given) | 6.35
49 | CCN(CC)CCCNC(Cc1ccccc1)c1ccc(OC)cc1 (stereo not given) | -17.6
50 | O=C(O)C(O)c1cccc([N+](=O)[O-])c1 (stereo not given) | -32.2
51 | CCCCc1ccc(Nc2nc(OC)c3ncn(C4CC(O)C(CO)O4)c3n2)cc1 (stereo not given) | 69.5
52 | Cc1cccc(C2=N/C(=C\c3ccccc3)C(=O)O2)c1 | 5.75
53 | Fc1c(F)c(F)c(Nc2c(F)c(F)c3c(F)c(F)c(F)c(F)c3c2F)c(F)c1F | 2.9
54 | CCCCCc1c(C)[nH]n(C(N)=NCCSCc2nc[nH]c2C)c1=O | -22.5
55 | CN(N)c1nc2c(N)ncnc2n1C1OC(CO)C(O)C1O (stereo not given) | 30
